Screens from PubChem.
Rows were chosen to be rich in hits. Some 12% of all compounds tested hit in one or more screens of this group.
NS1 inh = influenza NS1 inhibition; 270,000 compounds, 0.4% hits; Potency, µM (highest dose often 46.1 µM); note: actives are rising curves; nearly all actives have a fitted effect of over 50% in size
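Compounds were scored for reversing the slow growth caused by influenza A NS1 in S. cerevisiae, measured by optical density at 600 nm. Assay medium contained 2% galactose at pH 6.0; NS1-free yeast of the same strain were the positive control.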
CHX counter = counter-screen hit for Shiga toxin inhibitors, cycloheximide | cell reporter, cycloheximide protein synthesis inhibition counterscreen | max response, % | 300,000 compounds, 12% hits | AID 2314; in the data active = max response mostly above about 13%, no sharp cut-off; inactive = mostly below about 14%; note: read at 38.3 µM for the half of the compounds with a filed dose
SARS PLpro yeast = inhibitors of SARS-CoV papain-like protease in yeast. S. cerevisiae expressing SARS-CoV PLpro, growth rescue. Potency, µM (doses to about 32.9 µM), actives largely listed as activators. 330,000 compounds, 0.19% hits. AID 485353; note: nearly all actives have a fitted effect of over 55% in size
Shiga inhibitor = Shiga toxin inhibition; Vero cells, Shiga toxin protein synthesis inhibition reporter; inhibition, % at 38.7 µM; 290,000 compounds, 9.2% hits; AID 2315; in the data active = inhibition mostly above about 28%, no sharp cut-off; inactive = mostly below about 43%
Large screens that a line does not name were inactive. Unless noted, calls come from the whole dose curve.

C=CCn1c(C)cc(C(=O)COC(=O)c2cncc(Br)c2)c1C	none (no result: NS1 inh, CHX counter, Shiga inhibitor)
CNCCc1ccccc1	none
Cc1ccc(N2C(=O)c3ccccc3C2=O)cc1	CHX counter 41, Shiga inhibitor 91
Cc1ccc(OCC(=O)Nc2cc(C)on2)c([N+](=O)[O-])n1	CHX counter 35, Shiga inhibitor 105
Cc1cccc(NP(C)(=O)c2nc3c(s2)CCCC3)c1 (stereo not drawn)	CHX counter 25, Shiga inhibitor 37
O/N=C/c1ccc(OCc2ccccc2)c(Br)c1	CHX counter 40, Shiga inhibitor 66
Cc1sc(NC(=O)CSC2=NCCS2)nc1-c1ccccc1	none
CC(C)C(=O)Nc1ccc2nn(-c3ccccc3)nc2c1	CHX counter 38.7, Shiga inhibitor 103.2
N=C(N)SCc1nc2ccccc2c(=O)n1-c1ccccc1Cl	CHX counter 50.2, Shiga inhibitor 81.2
COc1ccc(S(=O)(=O)N2CCCC(C(=O)NC3CCCC3)C2)cc1OC (stereo not drawn)	none
c1ccc(COc2ccc(-c3sc(Nc4ccccc4)n[n+]3-c3ccccc3)cc2)cc1	CHX counter 20, Shiga inhibitor 35
CC(C)c1ccc(CC(C)C2C3=C(CCCC3=O)OC3=C2C(=O)CCC3)cc1 (stereo not drawn)	none
Cc1cc(/C=C(\C#N)C(=O)NCc2ccco2)c(C)n1C1CCCC1	CHX counter 50.9, Shiga inhibitor 85.0
CC(=O)CSc1nnc(-c2ccc3c(c2)OCO3)o1	CHX counter 20, Shiga inhibitor 36
COc1cccc(C2=CC(c3ccc(C)cc3)n3ncnc3N2)c1 (stereo not drawn)	none
Cc1ccc(C(=O)Nc2ccc(C(=O)NCC3CCCO3)cc2)cc1 (stereo not drawn)	none
CCOC(=O)CCCc1ccc(/C(C)=N/NC(N)=S)cc1	CHX counter 15
O=C([O-])c1ccccc1-[n+]1c(-c2ccccc2)cc(-c2ccccc2)cc1-c1ccccc1	none (no result: NS1 inh, CHX counter, Shiga inhibitor)
CC(C)(CO[C@H]1C[C@H]2CC[C@@]1(C)C2(C)C)[N+](=O)[O-]	none (no result: CHX counter, SARS PLpro yeast, Shiga inhibitor)
COc1ccc(CC(=O)OCC(=O)NCc2ccc(C)cc2)cc1OC	none (no result: NS1 inh, CHX counter, Shiga inhibitor)
CCOc1ccccc1NC(=O)CC(O)(C(F)(F)F)C(F)(F)F	none
O=C(O)CCn1c2ccccc2c2nc3ccccc3nc21	CHX counter 19.4, Shiga inhibitor 58.1 (no result: SARS PLpro yeast)
CC(=O)N/N=C(\C)c1ccc2c(c1)OCCO2	none (no result: NS1 inh)
O=C1NC(c2ccco2)Nc2sc3c(c21)CCN(Cc1ccccc1)C3 (stereo not drawn)	none
Cc1cc(C(=O)NNC(=S)NC(=O)/C=C/c2ccccc2Cl)n[nH]1	SARS PLpro yeast 10µM
Cc1cc(C(=O)Nc2ccc3c(c2)OCO3)no1	none
Clc1ccc(-c2cc3ccccc3[nH]2)cc1	CHX counter 62, Shiga inhibitor 110
COc1ccc2c(c1)S(=O)(=O)c1ccccc1N2	none
CCOc1ccc(S(=O)(=O)N(CC)CC(=O)NCc2ccccn2)cc1C	none
O=C(/C=C/c1cccs1)N1CCCCC1	CHX counter 39, Shiga inhibitor 61
CC(C)n1c(-c2ccc(N(C)C)cc2)nc2ccccc21	CHX counter 29, Shiga inhibitor 114
Clc1ncccc1-c1nc2ccccc2s1	CHX counter 34, Shiga inhibitor 106
O=C(Nc1ccc2c(c1)OCCO2)C(=O)c1c[nH]c2ccccc12	Shiga inhibitor 21
CC[C@@H](Nc1ncnc2nc[nH]c12)C(=O)O	none (no result: CHX counter, SARS PLpro yeast, Shiga inhibitor)
O=C(NNC(=O)c1cccc2ccccc12)c1ccc2c(c1)OCO2	CHX counter 24, Shiga inhibitor 50
C[C@H](NS(=O)(=O)c1ccc(Cl)cc1)C(=O)OCC(=O)NC(=O)Nc1ccc2c(c1)OCCO2	CHX counter 101.3, Shiga inhibitor 127.1
COc1ccc(C[C@H]2CN3C(=NC[C@@H]3Cc3ccc(O)cc3)N2C[C@H](C)NC(=O)c2ccc(C)c(Br)c2)cc1	none
O=C(Nc1ccccn1)c1ccc(COc2ccccc2Cl)o1	CHX counter 30.1, Shiga inhibitor 88.5
Cc1ccc(-c2nc3cc(N)ccc3o2)cc1Br	CHX counter 38.5 (no result: Shiga inhibitor)
CCC1(C)OC(=O)NN(c2ccc(C)cc2)C1(C)O (stereo not drawn)	none
CCOc1cc(C(=O)Nc2cccnc2)cc(OCC)c1OCC	none
CCOC(=O)c1ccc(Cn2cnc3ccccc3c2=O)cc1	none
COc1cccc(/C=C2\SC(=S)N(C(C)C(=O)NC3C=CS(=O)(=O)C3)C2=O)c1 (stereo not drawn)	none
Brc1cc2c(cc1/C=N/Nc1nc3ccccc3s1)OCO2	CHX counter 21, Shiga inhibitor 28
Nn1c(COc2ccccc2F)nnc1SCC(=O)NC1CCCCC1	none (no result: NS1 inh, CHX counter, Shiga inhibitor)
CCCCNc1nc2ccccc2n1CC(=O)Nc1c(C)cccc1CC	none
CC1=C(C(=O)OC2CCCCCC2)C(c2ccc(C)o2)C2=C(CCCC2=O)N1 (stereo not drawn)	Shiga inhibitor active
CCCCN1C(=O)C(NC(=O)C2CC2)(C(F)(F)F)C2=C1CC(C)(C)CC2=O (stereo not drawn)	none
Cc1ccc(NC(=O)Nc2cccc([N+](=O)[O-])c2)cc1F	CHX counter 31, Shiga inhibitor 54
C=CCN(c1ccc(C(=O)Nc2ccc3c(c2)OCO3)cc1)S(C)(=O)=O	CHX counter 13.3
CCN(CC)c1ccc(/C=N/NC(=O)c2ccoc2C)cc1	CHX counter 24.5, Shiga inhibitor 45.2
COc1ccc(C(Nc2ccccn2)c2c(NC(=O)c3ccco3)sc(C)c2C)cc1 (stereo not drawn)	CHX counter 28.7
O=C(CSc1ncnc2c1oc1ccccc12)Nc1cccc(Cl)c1	CHX counter 9.2
O=C(NC1C2CCCC1CN(C1CC1)C2)c1ccc(Cl)cc1 (stereo not drawn)	none
COc1ccccc1NC(=O)Cn1cnc2c(oc3nc4c(cc32)CCCC4)c1=O	none
CCOc1ccc(C(=O)CC(NCc2cccs2)C(=O)O)cc1 (stereo not drawn)	none
CSCCC(NC(=O)c1ccco1)C(=O)N1CC=C(c2ccccc2)CC1 (stereo not drawn)	none
C/C(CC(=O)N(C(C)C)C(C)C)=N\NC(=O)COc1ccc(Cl)cc1Cl	none (no result: NS1 inh)
CC1CN(C(=S)NC(=O)C2CCCCC2)CC(C)O1 (stereo not drawn)	none
C[C@]12c3[nH]c4ccccc4c3CCN1C(=O)C(CC(=O)NCCCn1ccnc1)C[C@@H]2C(=O)N1CCOCC1 (stereo partly drawn)	none (no result: NS1 inh, CHX counter, Shiga inhibitor)
COc1ccc(-c2csc(NC(=O)c3ccoc3C)n2)cc1	CHX counter 41, Shiga inhibitor 153 (no result: NS1 inh)
CC1CCN(C(=O)c2cc3c(ccc4ccccc43)o2)CC1	CHX counter 19.8, Shiga inhibitor 76.7
COc1cc(OC)cc(C(=O)N2CCN(S(=O)(=O)c3ccc(Cl)s3)CC2)c1	none (no result: NS1 inh, CHX counter, Shiga inhibitor)
